According to PubChem BioAssay (NCATS):
Records with an inconclusive call do not appear. A call without a number means that no potency is given here. A number with no mark means an inactive call. Calls of active or inactive are those of the source. The call rests on the fitted dose curve; in most records, active means well fitted curve in the direction sought with a large enough effect; inconclusive means small, poorly fitted or top-dose-only effect, or another doubt; inactive means no such curve, though single readings can be large; an effect the other way counts as inactive or inconclusive.

How the values were obtained:
[1] = target: Rap guanine nucleotide exchange factor 3 (Homo sapiens) (UniProt O95398); experiment: Confirmatory qHTS for antagonist of cAMP-regulated guanine nucleotide exchange factor 3 (EPAC1) (AID 1645880); further: nearly all actives have a fitted effect of over 55% in size; further: potency means the concentration at half of the fitted maximal effect
In short: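 Nucleotide exchange uses 100 nM EPAC1, 250 nM RAP1B-BODIPY-GDP and 50 uM GDP, with compounds in a concentration-titration series. After 5 min at room temperature, fluorescence (480 nm ex/540 nm em) is read every 5 min for 30 min. Data are normalized to control ATA and DMSO.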

[2] = target: Rap guanine nucleotide exchange factor 3 (Homo sapiens) (UniProt O95398); experiment: Confirmatory qHTS for agonist of cAMP-regulated guanine nucleotide exchange factor 3 (EPAC1) (AID 1645881); further: nearly all actives have a fitted effect of over 75% in size; further: potency means the concentration at half of the fitted maximal effect;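 on activation: EPAC1 catalysed release of BODIPY-GDP from Rap1B seen as fluorescence loss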
[3] = target: Rap guanine nucleotide exchange factor 4 (Homo sapiens) (UniProt Q8WZA2); experiment: Confirmatory qHTS for agonist of cAMP-regulated guanine nucleotide exchange factor 4 (EPAC2) (AID 1645884);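 further: nucleotide exchange releases bodipy-GDP from Rap1 and this lowers its fluorescence; nearly all actives have a fitted effect of over 65% in size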
[4] = target: Rap guanine nucleotide exchange factor 4 (Homo sapiens) (UniProt Q8WZA2); experiment: Confirmatory qHTS for antagonist of cAMP-regulated guanine nucleotide exchange factor 4 (EPAC2) (AID 1645885); further: nearly all actives have a fitted effect of over 25% in size; further: potency means the concentration at half of the fitted maximal effect
[5] = target: Rap guanine nucleotide exchange factor 3 (Homo sapiens) (UniProt O95398); experiment: Counterscreen qHTS for antagonist of cAMP-regulated guanine nucleotide exchange factor 3 (EPAC1) (AID 1645888);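 further: fluorescence loss as bound BODIPY-GDP is released from Rap1B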
In short: (§1)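 Rap1B–BODIPY-GDP (250 nM) with 50 uM GDP; compounds pin-transferred to 9.74 nM–152 uM final (activator) or from 7.32 nM upwards (inhibitor). Fluorescence Ex/Em 480/540 nm read at 5 and 30 min, then after adding cAMP or buffer, at room temperature.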

[6] = target: Rap guanine nucleotide exchange factor 3 (Homo sapiens) (UniProt O95398); experiment: Counterscreen qHTS for agonist of cAMP-regulated guanine nucleotide exchange factor 3 (EPAC1) (AID 1645889); further: nearly all actives have a fitted effect of over 40% in size; further: potency means the concentration at half of the fitted maximal effect
In short: as §1

Rap guanine nucleotide exchange factor 3 (Homo sapiens), sequence (O95398 whole entry, looked up): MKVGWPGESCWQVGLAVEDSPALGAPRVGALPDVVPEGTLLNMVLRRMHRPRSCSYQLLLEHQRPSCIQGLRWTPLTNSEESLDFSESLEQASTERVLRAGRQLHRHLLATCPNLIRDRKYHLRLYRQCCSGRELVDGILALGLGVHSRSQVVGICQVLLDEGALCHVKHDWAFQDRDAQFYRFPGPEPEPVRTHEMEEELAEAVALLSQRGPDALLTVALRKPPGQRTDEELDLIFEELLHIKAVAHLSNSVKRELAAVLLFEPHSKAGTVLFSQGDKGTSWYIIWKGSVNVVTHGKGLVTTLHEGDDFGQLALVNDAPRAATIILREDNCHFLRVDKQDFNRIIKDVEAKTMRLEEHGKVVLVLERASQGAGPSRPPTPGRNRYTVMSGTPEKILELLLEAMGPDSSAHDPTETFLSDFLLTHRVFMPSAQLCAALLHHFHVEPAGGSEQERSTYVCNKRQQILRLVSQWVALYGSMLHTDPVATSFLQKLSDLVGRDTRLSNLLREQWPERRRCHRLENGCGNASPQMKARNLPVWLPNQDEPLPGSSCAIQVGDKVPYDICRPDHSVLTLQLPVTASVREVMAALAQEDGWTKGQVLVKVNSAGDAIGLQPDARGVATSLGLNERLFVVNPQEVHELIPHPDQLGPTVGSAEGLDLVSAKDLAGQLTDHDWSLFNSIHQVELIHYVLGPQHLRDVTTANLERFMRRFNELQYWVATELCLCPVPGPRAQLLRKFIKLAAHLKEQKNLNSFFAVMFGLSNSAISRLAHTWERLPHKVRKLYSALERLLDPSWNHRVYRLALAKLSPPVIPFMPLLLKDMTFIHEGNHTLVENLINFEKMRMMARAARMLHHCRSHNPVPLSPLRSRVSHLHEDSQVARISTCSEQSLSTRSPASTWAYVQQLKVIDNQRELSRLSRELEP
Rap guanine nucleotide exchange factor 4 (Homo sapiens), sequence (Q8WZA2 whole entry, looked up): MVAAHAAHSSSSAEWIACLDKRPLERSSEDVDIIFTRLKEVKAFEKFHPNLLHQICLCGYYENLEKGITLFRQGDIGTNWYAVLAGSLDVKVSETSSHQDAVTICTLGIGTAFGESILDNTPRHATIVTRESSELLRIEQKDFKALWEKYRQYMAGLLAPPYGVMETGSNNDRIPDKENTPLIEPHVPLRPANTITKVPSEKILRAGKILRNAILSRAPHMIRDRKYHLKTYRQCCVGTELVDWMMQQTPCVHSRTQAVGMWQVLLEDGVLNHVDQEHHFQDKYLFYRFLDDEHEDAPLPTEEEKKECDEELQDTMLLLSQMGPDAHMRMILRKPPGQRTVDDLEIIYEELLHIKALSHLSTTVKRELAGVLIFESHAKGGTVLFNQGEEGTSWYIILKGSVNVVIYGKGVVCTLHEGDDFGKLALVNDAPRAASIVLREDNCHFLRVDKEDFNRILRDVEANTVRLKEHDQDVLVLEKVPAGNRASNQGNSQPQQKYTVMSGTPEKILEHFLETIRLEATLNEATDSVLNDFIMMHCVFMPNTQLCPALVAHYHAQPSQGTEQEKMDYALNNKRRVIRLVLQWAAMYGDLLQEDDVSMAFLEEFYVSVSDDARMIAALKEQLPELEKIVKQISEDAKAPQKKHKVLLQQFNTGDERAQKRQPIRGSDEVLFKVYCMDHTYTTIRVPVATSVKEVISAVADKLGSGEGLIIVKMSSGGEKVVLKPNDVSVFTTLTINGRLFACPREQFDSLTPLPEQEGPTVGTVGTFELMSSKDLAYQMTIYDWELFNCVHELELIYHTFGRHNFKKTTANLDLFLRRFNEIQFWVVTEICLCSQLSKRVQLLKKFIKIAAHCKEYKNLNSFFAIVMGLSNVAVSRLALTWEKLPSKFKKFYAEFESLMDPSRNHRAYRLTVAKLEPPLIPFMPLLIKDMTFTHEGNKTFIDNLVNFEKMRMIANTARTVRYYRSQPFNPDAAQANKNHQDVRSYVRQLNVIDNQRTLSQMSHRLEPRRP

| Structure (SMILES) | Potency [1] | Potency [2] | Potency [3] | Potency [4] | Potency [5] | Potency [6] | activation [3] | activity change, negative = inhibition [5] | activation [6] | outcome [4] |
| --- | --- | --- | --- | --- | --- | --- | --- | --- | --- | --- |
| CC1CCN(C(=O)CSc2nnc(CN3CCOCC3)n2-c2ccccc2)CC1 | inactive | inactive | inactive | inactive | inactive | inactive | – | – | – | – |
| CC(OC(=O)CN1C(=O)COc2ccccc21)C(=O)NCc1ccc(F)cc1 (stereo unspecified) | inactive | inactive | inactive | inactive | inactive | inactive | – | – | – | – |
| CCN(CC)c1nc(C#N)cc(-c2ccc(OC)cc2)n1 | inactive | inactive | inactive | inactive | inactive | inactive | – | – | – | – |
| COc1cc(/C=N/NC(=O)c2ccc3c(c2)OCCO3)cc(Br)c1O | 42.6 µM (active) | inactive | inactive | inactive | inactive | inactive | – | – | – | – |
| Cc1ccccc1CN1C(=O)c2ccccc2Sc2ccc(C(=O)O)cc21 | inactive | inactive | inactive | inactive | inactive | inactive | – | – | – | – |
| O=C(O)c1ccc(Nc2ncnc3ccccc23)cc1 | inactive | inactive | inactive | inactive | inactive | inactive | – | – | – | – |
| CN(C)C(=O)CSc1nc(-c2ccccc2)c(-c2ccccc2)o1 | inactive | inactive | – | inactive | – | – | 5.35% [at 17.1 µM, percent relative to cAMP agonist control] | 3.97% [at 30.8 µM] | 9.57% [at 30.8 µM] | – |
| CCCCOC(=O)CSc1nnc(-c2ccc(Cl)cc2Cl)o1 | inactive | inactive | – | inactive | – | – | 5.42% [at 17.1 µM, percent relative to cAMP agonist control] | -4.49% [at 30.8 µM] | 14.1% [at 30.8 µM] | – |
| C/C=C/C(=O)N1c2ccc(C)cc2C(C)=CC1(C)C | inactive | inactive | inactive | inactive | inactive | inactive | – | – | – | – |
| CCOc1ccc(NC(=O)CN(C)C(=O)c2ccccc2SCc2c(C)noc2C)cc1OCC | inactive | inactive | – | inactive | – | – | 1.53% [at 17.1 µM, percent relative to cAMP agonist control] | -10.4% [at 30.8 µM] | 18% [at 30.8 µM] | – |
| Cc1cc(=O)n2c(sc3ccccc32)c1C#N | inactive | inactive | – | inactive | – | – | -1.37% [at 17.1 µM, percent relative to cAMP agonist control] | 11.2% [at 30.8 µM] | 22.2% [at 30.8 µM] | – |
| C=CCOc1ccc(/C=C2\SC(=S)N(NS(=O)(=O)c3ccccc3)C2=O)cc1 | 47.8 µM (active) | inactive | inactive | 42.6 µM (active) | inactive | inactive | – | – | – | – |
| CC(=O)NC(CCS(C)(=O)=O)C(=O)Nc1cc(C)on1 (stereo unspecified) | inactive | inactive | inactive | inactive | inactive | inactive | – | – | – | – |
| CC(NC(=O)c1cc(S(=O)(=O)N2CCOCC2)ccc1N1CCCC1)c1ccc(Cl)c(Cl)c1 (stereo unspecified) | inactive | inactive | inactive | inactive | inactive | inactive | – | – | – | – |
| O=C(c1ccc(Cl)cc1)C(CN1CCCCC1)c1ccccc1 (stereo unspecified) | 37.9 µM (active) | inactive | inactive | inactive | inactive | inactive | – | – | – | – |
| Cc1ccc2nc(-c3ccccc3)cc(C(=O)N3CC(C)OC(C)C3)c2c1 (stereo unspecified) | inactive | inactive | inactive | inactive | inactive | inactive | – | – | – | – |
| Cn1c2ccccc2c2cc(/C=N/NC(=O)c3cc(O)ccc3O)ccc21 | 25.1 µM (active) | inactive | – | inactive | – | – | -2.01% [at 17.1 µM, percent relative to cAMP agonist control] | -0.77% [at 30.8 µM] | 29.4% [at 30.8 µM] | – |
| Cc1ccc(N(Cc2cccs2)C(=O)c2ccccc2[N+](=O)[O-])cc1 | inactive | inactive | inactive | inactive | inactive | inactive | – | – | – | – |
| CCCCNC(=O)Cn1nc(N2CCN(c3ccccc3OC)CC2)ccc1=O | inactive | inactive | inactive | inactive | inactive | inactive | – | – | – | – |
| CN(Cc1ccccc1F)c1nc(-c2cccs2)nc2ccccc12 | inactive | inactive | – | inactive | – | – | 0% [at 17.1 µM, percent relative to cAMP agonist control] | -18.6% [at 30.8 µM] | 4.35% [at 30.8 µM] | – |
| Cc1ccc(NC(=O)c2cccc(NC(=O)/C=C/c3ccco3)c2)cc1C | 39.8 µM (active) | inactive | – | inactive | – | – | 6.06% [at 17.1 µM, percent relative to cAMP agonist control] | -4.44% [at 30.8 µM] | 5.53% [at 30.8 µM] | – |

| Structure (SMILES) | Potency [1] | Potency [2] | Potency [3] | Potency [4] | Potency [5] | Potency [6] | activation [3] | activity change, negative = inhibition [5] | activation [6] | outcome [4] |
| --- | --- | --- | --- | --- | --- | --- | --- | --- | --- | --- |
| CCOC(=O)/C(=C\c1ccc(N2CCC(c3ccccc3)=N2)cc1)C(C)=O | inactive | 79.4 µM (active) | – | inactive | – | 12.6 µM (active) | 15.2% [at 17.1 µM, percent relative to cAMP agonist control] | 28% [at 30.8 µM] | – | – |
| CN(Cc1ccccc1N1CCCC1)C(=O)c1cc2cc(Cl)ccc2o1 | inactive | inactive | inactive | inactive | inactive | inactive | – | – | – | – |
| C=CCn1c(C)cc(C(=O)Cn2ncc(Cl)c(Cl)c2=O)c1C | 37.9 µM (active) | inactive | inactive | inactive | inactive | inactive | – | – | – | – |
| CCC(Oc1ccccc1)C(=O)Nc1cc(Cl)ccc1-n1cncn1 (stereo unspecified) | inactive | inactive | inactive | 47.8 µM (active) | inactive | inactive | – | – | – | – |
| COc1ccc(N(C)S(=O)(=O)c2cccc3nsnc23)cc1 | inactive | inactive | inactive | inactive | inactive | inactive | – | – | – | – |
| Cn1c(N)c(C(=O)COC(=O)COc2ccccc2C#N)c(=O)n(C)c1=O | inactive | inactive | – | inactive | – | – | 1.14% [at 17.1 µM, percent relative to cAMP agonist control] | 3.67% [at 30.8 µM] | 3.75% [at 30.8 µM] | – |
| CC(Sc1ccccc1)C(=O)NNC(=O)c1csc(N2CCOCC2)n1 (stereo unspecified) | inactive | inactive | – | inactive | – | – | 4.98% [at 17.1 µM, percent relative to cAMP agonist control] | 1.84% [at 30.8 µM] | 28.3% [at 30.8 µM] | – |
| CCCCC1=CC2=CC(=O)C(C)(OC(=O)C3CCCC3)C(=O)C2=CO1 (stereo unspecified) | 39.8 µM (active) | inactive | – | inactive | – | – | 1.4% [at 17.1 µM, percent relative to cAMP agonist control] | -20.6% [at 30.8 µM] | 18% [at 30.8 µM] | – |
| O=C(O)c1cc(S(=O)(=O)Nc2cc(Cl)ccc2Oc2ccccc2)ccc1O | 26.9 µM (active) | inactive | inactive | inactive | inactive | inactive | – | – | – | – |
| Cc1ccc(/C=C/C(=O)c2ccccc(=O)c2O)c(C)c1 | 44.7 µM (active) | inactive | – | inactive | – | – | 1.7% [at 17.1 µM, percent relative to cAMP agonist control] | 12.3% [at 30.8 µM] | 23.8% [at 30.8 µM] | – |
| Cc1ccc(/C=C/C(=O)Nc2ccc(S(=O)(=O)Nc3cc(C)nc(C)n3)cc2)cc1 | inactive | inactive | inactive | inactive | inactive | inactive | – | – | – | – |
| COc1ccc2c(c1)C1=NN(/C(C)=C/C(C)=O)C(c3cccc(F)c3)C1CC2 (stereo unspecified) | inactive | inactive | – | inactive | – | – | 0.819% [at 17.1 µM, percent relative to cAMP agonist control] | -17.2% [at 30.8 µM] | 8.14% [at 30.8 µM] | – |
| O=C1S/C(=C\c2ccc(O)c([N+](=O)[O-])c2)C(=O)N1c1ccccc1Cl | 75.7 µM (active) | inactive | inactive | 47.8 µM (active) | inactive | inactive | – | – | – | – |
| CC(C(=O)Nc1ccccc1-c1ccccc1)N1CCN(C(=O)c2ccccc2)CC1 (stereo unspecified) | inactive | inactive | – | inactive | – | – | 12.7% [at 17.1 µM, percent relative to cAMP agonist control] | 16.7% [at 30.8 µM] | 29% [at 30.8 µM] | – |
| CCOC(=O)c1c(/N=C/C2=C(O)CC(C)(C)CC2=O)sc(C)c1C | inactive | inactive | – | inactive | – | – | 5.64% [at 17.1 µM, percent relative to cAMP agonist control] | -9.9% [at 30.8 µM] | 1.97% [at 30.8 µM] | – |
| Cc1c(CCC(=O)O)c(=O)oc2cc(OCc3ccc(Br)cc3)ccc12 | inactive | inactive | inactive | inactive | inactive | inactive | – | – | – | – |
| N#C/C(=C\c1cn(Cc2ccc(C#N)cc2)c2ccccc12)C(=O)NCc1cccs1 | inactive | inactive | – | inactive | – | – | 8.48% [at 17.1 µM, percent relative to cAMP agonist control] | 7.4% [at 30.8 µM] | 15.9% [at 30.8 µM] | – |
| COc1ccccc1Cc1nc2ccccc2nc1SCC(=O)Nc1ccccc1C(F)(F)F | inactive | inactive | inactive | – | inactive | inactive | – | – | – | inactive [at 12.7 µM] |
| Cc1ccc2oc(=O)n(CCOc3ccccc3Cl)c2c1 | inactive | inactive | inactive | inactive | inactive | inactive | – | – | – | – |
| COc1ccc(CCNC(=O)c2c(C)nn(-c3ccc(F)cc3)c2-n2cccc2)cc1OC | inactive | inactive | inactive | inactive | inactive | inactive | – | – | – | – |
